{"source": "PubChem BioAssay (Tox21)", "key": {"[1]": {"assay": "qHTS assay to identify small molecule agonists of the estrogen receptor alpha (ER-alpha) signaling pathway in the presence of an antagonist - cell viability counter screen (AID 1259386); further: nearly all actives have a fitted effect of over 30% in size", "conditions": "VM7Luc4E2 viability, CellTiter-Fluor fluorescence, 22 h; series mostly up to 92.4 µM", "outline": "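Steps: 5-day stripped-FBS culture; seed and incubate 24hr; add ICI-182,780 (10.0nM final); pin 15-point compound titration; incubate 22hr at 37C; add CellTiter-Fluor at 21hr; read fluorescence.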"}, "[2]": {"molecular_target": "Progesterone receptor (Homo sapiens) (UniProt P06401)", "sequence (P06401 whole entry, looked up)": "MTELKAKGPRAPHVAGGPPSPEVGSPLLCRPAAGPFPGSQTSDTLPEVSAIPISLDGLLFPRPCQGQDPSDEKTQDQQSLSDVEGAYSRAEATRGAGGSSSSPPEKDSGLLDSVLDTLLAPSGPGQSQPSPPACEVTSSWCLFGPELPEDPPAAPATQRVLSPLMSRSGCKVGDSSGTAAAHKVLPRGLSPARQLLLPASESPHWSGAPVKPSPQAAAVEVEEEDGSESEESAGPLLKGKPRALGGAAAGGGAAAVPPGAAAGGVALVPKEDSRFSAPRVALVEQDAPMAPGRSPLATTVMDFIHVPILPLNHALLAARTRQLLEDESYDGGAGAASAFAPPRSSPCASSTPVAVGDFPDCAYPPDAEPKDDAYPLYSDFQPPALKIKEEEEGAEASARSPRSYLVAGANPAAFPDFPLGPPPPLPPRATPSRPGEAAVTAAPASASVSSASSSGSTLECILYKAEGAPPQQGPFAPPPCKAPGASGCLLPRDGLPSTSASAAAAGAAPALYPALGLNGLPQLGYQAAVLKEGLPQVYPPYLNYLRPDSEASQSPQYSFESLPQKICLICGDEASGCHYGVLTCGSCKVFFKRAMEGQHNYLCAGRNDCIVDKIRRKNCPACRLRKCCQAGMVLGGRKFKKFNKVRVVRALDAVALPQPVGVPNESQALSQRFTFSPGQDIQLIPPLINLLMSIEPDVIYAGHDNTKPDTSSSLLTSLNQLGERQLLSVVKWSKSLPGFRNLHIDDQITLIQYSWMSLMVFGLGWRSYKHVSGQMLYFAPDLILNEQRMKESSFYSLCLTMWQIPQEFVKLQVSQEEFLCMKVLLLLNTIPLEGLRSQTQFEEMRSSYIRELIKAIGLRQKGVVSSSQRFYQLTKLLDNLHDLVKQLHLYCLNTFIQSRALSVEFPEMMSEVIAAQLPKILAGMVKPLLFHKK", "assay": "qHTS assay to identify small molecule agonists of the progesterone receptor (PR) signaling pathway (AID 1346784; calls by dose curve; further: nearly all actives have a fitted effect of over 30% in size; further: potency means the concentration at half of the fitted maximal effect)", "conditions": "PR-UAS-bla HEK293T, beta-lactamase FRET ratio, 16 h; series mostly up to 92.4 µM", "outline": "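Agonist qHTS: compounds pinned onto 3,000 PR-UAS-bla HEK 293T cells per well in charcoal-stripped serum medium, 16hr at 37C, then beta-lactamase activity measured by LiveBLAzer FRET fluorescence after 2 hours at room temperature.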"}, "[3]": {"assay": "qHTS assay to identify small molecule antagonists of the progesterone receptor (PR) signaling pathway - cell viability counter screen (AID 1346798); further: nearly all actives have a fitted effect of over 50% in size; further: potency means the concentration at half of the fitted maximal effect", "conditions": "PR-UAS-bla HEK293T viability, CellTiter-Glo luminescence, 16 h; series mostly up to 92.4 µM", "outline": "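Cytotoxicity read as CellTiter-Glo luminescence (30 min, room temperature) in the same wells as the beta-lactamase readout. HEK293T PR-UAS-bla cells in charcoal-stripped 2% FBS received compound and R5020, then 16 h at 37C, 5% CO2.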"}, "[4]": {"assay": "qHTS assay to identify small molecule agonists of the progesterone receptor (PR) signaling pathway - cell viability counter screen (AID 1346799; calls by dose curve; further: nearly all actives have a fitted effect of over 45% in size; further: potency means the concentration at half of the fitted maximal effect)", "conditions": "PR-UAS-bla HEK293T viability, CellTiter-Glo luminescence, 16 h; series mostly up to 92.4 µM", "outline": "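Cytotoxicity measured by CellTiter-Glo luminescence (30 min, RT) in the same wells as the PR beta-lactamase agonist read. Those HEK293T cells had 16 h compound treatment at 37 C in 2% charcoal-stripped FBS medium.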"}, "[5]": {"assay": "qHTS assay to identify small molecule antagonists of the TGF-beta/Smad signaling pathway - cell viability counter screen (AID 1346824); further: nearly all actives have a fitted effect of over 50% in size", "conditions": "SBE-bla HEK293T viability, CellTiter-Glo luminescence; series mostly up to 76.8 µM", "outline": "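Cytotoxicity counter-screen run in the same wells as the beta-lactamase Smad reporter read: CellTiter-Glo luminescence after 30 min at room temperature. HEK 293T SBE-bla cells had 5 hr compound exposure at 37 C with TGF-beta1 (0.25 ng/mL stock).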"}, "[6]": {"assay": "qHTS assay to identify small molecule agonists of the TGF-beta/Smad signaling pathway - cell viability counter screen (AID 1346829); further: top concentration of the series differs between compounds; nearly all actives have a fitted effect of over 45% in size", "conditions": "SBE-bla HEK293T viability, CellTiter-Glo luminescence, 5 h; series mostly up to 76.8 µM", "outline": "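After overnight seating at 37 C and 5% CO2, reporter cells got compounds for 5 hr and FRET substrate for 2 hr; cell viability then came from CellTiter-Glo luminescence.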"}, "[7]": {"assay": "qHTS assay to identify small molecule agonists of the TGF-beta/Smad signaling pathway (AID 1346859; active means well fitted activation curve with a large enough effect in the signal ratio in the repeat runs, not every such curve was filed as active; the % refers to the signal ratio)", "conditions": "SBE-bla HEK293T, TGF-beta/Smad beta-lactamase reporter, 5 h; series mostly up to 76.8 µM", "outline": "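Fluorescence (ex 405 nm; em 460 and 530 nm) was read 2 h after LiveBLAzer FRET substrate at RT. The preceding compound treatment of overnight-plated SBE-bla HEK293T cells lasted 5 h at 37 C.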"}, "[8]": {"molecular_target": "Thyrotropin-releasing hormone receptor (Homo sapiens) (UniProt P34981)", "sequence (P34981 whole entry, looked up)": "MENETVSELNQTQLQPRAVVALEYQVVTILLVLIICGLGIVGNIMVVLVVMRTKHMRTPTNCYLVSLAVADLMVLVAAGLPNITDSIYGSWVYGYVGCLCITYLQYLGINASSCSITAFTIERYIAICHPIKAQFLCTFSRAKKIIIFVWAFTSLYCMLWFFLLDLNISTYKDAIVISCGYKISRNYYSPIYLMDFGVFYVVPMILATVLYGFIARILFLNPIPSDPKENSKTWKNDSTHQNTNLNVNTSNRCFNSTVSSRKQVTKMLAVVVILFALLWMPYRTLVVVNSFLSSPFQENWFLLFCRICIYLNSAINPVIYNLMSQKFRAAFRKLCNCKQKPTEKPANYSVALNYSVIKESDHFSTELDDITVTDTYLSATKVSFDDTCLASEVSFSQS", "assay": "qHTS assay to identify small molecule antagonists of the thyrotropin-releasing hormone receptor (TRHR) signaling pathway (AID 1346877; active means well fitted inhibition curve with a large enough effect in the repeat runs, not every such curve was filed as active)", "conditions": "TRHR-HEK293, TRH-induced calcium fluorescence, antagonist mode; series mostly up to 51.3 µM", "outline": "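Human TRHR in HEK293 cells; inhibition of the intracellular calcium rise triggered by 1 nM TRH was followed by fluorescence over 3 min. Compounds were run at 15 concentrations, three replicates each.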"}, "[9]": {"molecular_target": "Thyrotropin-releasing hormone receptor (Homo sapiens) (UniProt P34981)", "assay": "qHTS assay to identify small molecule agonists of the thyrotropin-releasing hormone receptor (TRHR) signaling pathway (AID 1346891; calls by dose curve)", "conditions": "TRHR-HEK293 calcium fluorescence, agonist mode; series mostly up to 57.6 µM", "outline": "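Agonist-mode intracellular calcium readout: kinetic fluorescence over 3 min at 1 s intervals after compound addition to TRHR-HEK293 cells (18 h seeded, 2 h dye-loaded at 37 C). Fifteen concentrations, triplicates.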"}}, "note": "Results filed as inconclusive are left out. Entries that show only a call come without a potency. Calls of active or inactive are those of the source. Unless noted, the call rests on the fitted dose curve; in most records, active means well fitted curve in the direction sought with a large enough effect in the repeat runs; inconclusive means weak or mixed curves; inactive means no such curve, though single readings can be large; an effect the other way counts as inactive or inconclusive.", "data": [{"smiles": "Cc1cc(O)c(C)c(C)c1O", "values": [{"measurement": "Potency", "setting": "[1]", "result": "inactive"}, {"measurement": "Potency", "setting": "[2]", "result": "inactive"}, {"measurement": "Potency", "setting": "[3]", "result": "inactive"}, {"measurement": "Potency", "setting": "[4]", "result": "inactive"}, {"measurement": "Potency", "setting": "[5]", "result": "inactive"}, {"measurement": "Potency", "setting": "[6]", "result": "inactive"}, {"measurement": "Potency", "setting": "[7]", "result": "inactive"}, {"measurement": "outcome", "setting": "[8]", "result": "inactive"}, {"measurement": "Potency", "setting": "[9]", "result": "inactive"}]}, {"smiles": "CC(=O)c1ccc([N+](=O)[O-])cc1", "values": [{"measurement": "Potency", "setting": "[1]", "result": "inactive"}, {"measurement": "Potency", "setting": "[2]", "result": "inactive"}, {"measurement": "Potency", "setting": "[3]", "result": "inactive"}, {"measurement": "Potency", "setting": "[4]", "result": "inactive"}, {"measurement": "Potency", "setting": "[5]", "result": "inactive"}, {"measurement": "Potency", "setting": "[6]", "result": "inactive"}, {"measurement": "Potency", "setting": "[7]", "result": "inactive"}]}, {"smiles": "CCCCCC#CC(=O)OC", "values": [{"measurement": "Potency", "setting": "[1]", "result": "inactive"}, {"measurement": "Potency", "setting": "[2]", "result": "inactive"}, {"measurement": "Potency", "setting": "[3]", "result": "inactive"}, {"measurement": "Potency", "setting": "[4]", "result": "inactive"}, {"measurement": "Potency", "setting": "[5]", "result": "inactive"}, {"measurement": "Potency", "setting": "[6]", "result": "inactive"}, {"measurement": "Potency", "setting": "[7]", "result": "inactive"}]}, {"smiles": "Cc1ccc(CO)cc1", "values": [{"measurement": "Potency", "setting": "[1]", "result": "inactive"}, {"measurement": "Potency", "setting": "[2]", "result": "17.4 µM (active)"}, {"measurement": "Potency", "setting": "[3]", "result": "inactive"}, {"measurement": "Potency", "setting": "[5]", "result": "inactive"}, {"measurement": "Potency", "setting": "[6]", "result": "inactive"}, {"measurement": "Potency", "setting": "[7]", "result": "inactive"}, {"measurement": "outcome", "setting": "[8]", "result": "inactive"}, {"measurement": "Potency", "setting": "[9]", "result": "inactive"}]}, {"smiles": "Cc1ccc(C(C)(C)O)cc1", "values": [{"measurement": "Potency", "setting": "[1]", "result": "inactive"}, {"measurement": "Potency", "setting": "[2]", "result": "inactive"}, {"measurement": "Potency", "setting": "[3]", "result": "inactive"}, {"measurement": "Potency", "setting": "[4]", "result": "inactive"}, {"measurement": "Potency", "setting": "[7]", "result": "inactive"}, {"measurement": "outcome", "setting": "[8]", "result": "inactive"}, {"measurement": "Potency", "setting": "[9]", "result": "inactive"}]}, {"smiles": "C/C=C(/C(=C/C)c1ccc(O)cc1)c1ccc(O)cc1", "values": [{"measurement": "Potency", "setting": "[1]", "result": "inactive"}, {"measurement": "Potency", "setting": "[2]", "result": "inactive"}, {"measurement": "Potency", "setting": "[3]", "result": "inactive"}, {"measurement": "Potency", "setting": "[5]", "result": "inactive"}, {"measurement": "Potency", "setting": "[7]", "result": "inactive"}, {"measurement": "outcome", "setting": "[8]", "result": "inactive"}, {"measurement": "Potency", "setting": "[9]", "result": "inactive"}]}, {"smiles": "O=C1c2ccccc2C(=O)C1c1ccc(Br)cc1", "values": [{"measurement": "Potency", "setting": "[1]", "result": "inactive"}, {"measurement": "Potency", "setting": "[2]", "result": "inactive"}, {"measurement": "Potency", "setting": "[3]", "result": "inactive"}, {"measurement": "Potency", "setting": "[4]", "result": "inactive"}, {"measurement": "Potency", "setting": "[5]", "result": "inactive"}, {"measurement": "Potency", "setting": "[6]", "result": "inactive"}, {"measurement": "Potency", "setting": "[7]", "result": "inactive"}, {"measurement": "outcome", "setting": "[8]", "result": "inactive"}, {"measurement": "Potency", "setting": "[9]", "result": "inactive"}]}, {"smiles": "COc1ccccc1Oc1c(NS(=O)(=O)c2ccc(C(C)(C)C)cc2)nc(-c2ncccn2)nc1OCCO", "values": [{"measurement": "Potency", "setting": "[1]", "result": "inactive"}, {"measurement": "Potency", "setting": "[2]", "result": "inactive"}, {"measurement": "Potency", "setting": "[3]", "result": "inactive"}, {"measurement": "Potency", "setting": "[4]", "result": "inactive"}, {"measurement": "Potency", "setting": "[5]", "result": "inactive"}, {"measurement": "Potency", "setting": "[6]", "result": "inactive"}, {"measurement": "Potency", "setting": "[7]", "result": "inactive"}, {"measurement": "outcome", "setting": "[8]", "result": "inactive"}, {"measurement": "Potency", "setting": "[9]", "result": "inactive"}]}, {"smiles": "CCCC(=O)C(=O)O", "values": [{"measurement": "Potency", "setting": "[1]", "result": "inactive"}, {"measurement": "Potency", "setting": "[2]", "result": "inactive"}, {"measurement": "Potency", "setting": "[3]", "result": "inactive"}, {"measurement": "Potency", "setting": "[4]", "result": "inactive"}, {"measurement": "Potency", "setting": "[6]", "result": "inactive"}, {"measurement": "Potency", "setting": "[7]", "result": "inactive"}, {"measurement": "outcome", "setting": "[8]", "result": "inactive"}, {"measurement": "Potency", "setting": "[9]", "result": "inactive"}]}, {"smiles": "Cc1cc2c(OCC(CNC(C)(C)C)OC(=O)c3ccccc3)cccc2[nH]1", "note": "(centres undefined)", "values": [{"measurement": "Potency", "setting": "[1]", "result": "inactive"}, {"measurement": "Potency", "setting": "[2]", "result": "inactive"}, {"measurement": "Potency", "setting": "[3]", "result": "inactive"}, {"measurement": "Potency", "setting": "[5]", "result": "inactive"}, {"measurement": "Potency", "setting": "[6]", "result": "inactive"}, {"measurement": "Potency", "setting": "[7]", "result": "inactive"}]}, {"smiles": "CCCCCCCC/C=C\\CCCCCCCCCCCC(=O)O", "values": [{"measurement": "Potency", "setting": "[1]", "result": "inactive"}, {"measurement": "Potency", "setting": "[2]", "result": "inactive"}, {"measurement": "Potency", "setting": "[3]", "result": "inactive"}, {"measurement": "Potency", "setting": "[4]", "result": "inactive"}, {"measurement": "Potency", "setting": "[6]", "result": "inactive"}, {"measurement": "Potency", "setting": "[7]", "result": "inactive"}]}, {"smiles": "CCCCCCCC/C=C\\CCCCCCCCO", "values": [{"measurement": "Potency", "setting": "[1]", "result": "inactive"}, {"measurement": "Potency", "setting": "[2]", "result": "inactive"}, {"measurement": "Potency", "setting": "[3]", "result": "inactive"}, {"measurement": "Potency", "setting": "[4]", "result": "inactive"}, {"measurement": "Potency", "setting": "[6]", "result": "inactive"}, {"measurement": "Potency", "setting": "[7]", "result": "inactive"}, {"measurement": "outcome", "setting": "[8]", "result": "inactive"}, {"measurement": "Potency", "setting": "[9]", "result": "inactive"}]}, {"smiles": "C[C@@H]1CN(CCCn2c3ccccc3c3ccccc32)C[C@H](C)N1", "values": [{"measurement": "Potency", "setting": "[1]", "result": "inactive"}, {"measurement": "Potency", "setting": "[2]", "result": "inactive"}, {"measurement": "Potency", "setting": "[3]", "result": "11.9 µM (active)"}, {"measurement": "Potency", "setting": "[4]", "result": "11.9 µM (active)"}, {"measurement": "Potency", "setting": "[6]", "result": "inactive"}, {"measurement": "Potency", "setting": "[7]", "result": "inactive"}, {"measurement": "outcome", "setting": "[8]", "result": "inactive"}, {"measurement": "Potency", "setting": "[9]", "result": "inactive"}]}]}
